The panel holds about 83,000 compounds, 20% with a hit somewhere; the sample as a whole holds those more often.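 Single-concentration screen, 48 h exposure, 96-well plates. Endpoint: percent growth. Below 10 = active.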 A number with no mark means an inactive call. Active and inactive are the calls of the source.
test system: U251 CNS; experiment: NCI-60 one-dose screen, 48 h (100 = growth as untreated, 0 = no growth, -100 = all killed); settings: 10 µM unless noted

First: COc1ccc(-c2nc(N=Nc3c(O)[nH]c4ccccc34)nc(N3CCOCC3)c2C#N)cc1
Second: O=C(N=Nc1c(O)[nH]c2ccc(F)cc12)c1cc2ccccc2[nH]1
The growth of the first is lower: 37.8% for the first, 94.7% for the second.

Going from COc1cc2nc(-c3ccc(C(F)(F)F)cc3)cc(OCCN3CCCC3)c2cc1OC to CCCNC(=O)Oc1ccc(/C(=C(\C)c2ccccc2)c2ccc(OCCN3CCCCC3)cc2)cc1, the growth falls from 76.8% to 56.4%.

Going from NC(=S)N/N=C(/c1ccccc1)c1ccccc1N to Cc1ccc(C(=O)Nc2ccccc2C(=O)N/N=C(\c2ccccc2)c2ccccn2)cc1, the growth falls from 95.6% to 22.6%.

First: C=C(C)[C@@H]1CC[C@]2(C=O)CC[C@]3(C)[C@H](CC[C@@H]4[C@@]5(C)CCCNC(C)(C)[C@@H]5CC[C@]43C)[C@@H]12
Second: CCOC(=O)Oc1c(OC)cc(C(=O)O[C@@H]2C[C@@H]3CN4CCc5c([nH]c6cc(OC)ccc56)[C@H]4C[C@@H]3[C@H](C(=O)OC)[C@H]2OC)cc1OC
The growth of the first is higher: 50.4% for the first, 49.4% for the second.

First: COc1ccc(OC)c(/C=C/[C@H]2O[C@@H](C)[C@H](O)[C@@H]2O)c1
Second: CCC(=O)c1ccc(O)c(OC)c1
The growth of the first is higher: 94% for the first, 93.9% for the second.

Compared with Fc1cc(C2=NNC(c3ccc[nH]3)C2)ccc1-n1ccc(C(F)(F)F)n1 (stereo unspecified), COc1ccc(C2CC(n3nnnc3-c3ccccc3)=NN2)cc1 (stereo unspecified) is higher in growth: 77.6% for the first, 83.9% for the second.

First: Clc1nc(Nc2ccccc2)nc(Nc2ccccc2)n1
Second: O=S(=O)(c1ccc(N/N=C\c2ccccc2)cc1)c1ccc(N/N=C/c2ccccc2)cc1
The growth of the first is higher: 110% for the first, 66.6% for the second.

Compared with Cn1c(=O)c2[nH]c(CCCc3nc4c([nH]3)c(=O)n(C)c(=O)n4C)nc2n(C)c1=O, O=S(=O)(NCCNc1nccc(-c2c(-c3cccc(F)c3)nc3occn23)n1)c1cccc2ccccc12 is lower in growth: 107% for the first, 59.7% for the second.

Compared with COc1cc2oc(-c3cccc(C(=O)Nc4ccc(Cl)cc4)c3)cc(=O)c2c(OC)c1OC, COC(=O)N[C@H]1CCc2cc(OC)c(OC)c(OC)c2-c2ccc(SC)c(=O)cc21 is lower in growth: 37.4% for the first, 12.8% for the second.

Compared with O=C(Nc1nc2ccc(S(=O)(=O)Nc3ccc(C4(C(F)(F)F)CC4)cc3)cc2[nH]1)c1cnccn1, N#Cc1cc(-c2nc3ccccc3s2)c(=O)n(NS(=O)(=O)c2ccc(Cl)cc2)c1N is higher in growth: 38% for the first, 102% for the second.

Going from CCCCCCCCCCN=C(N)N=C(N)N to CCCCN(CCCC)CCc1c(C)cc(C)c(CCN(CCCC)CCCC)c1O, the growth falls from 34.8% to 24.6%.

Compared with CC(C)NC(=O)N1C(=O)CCC1NNC(=O)c1ccc([N+](=O)[O-])cc1 (stereo unspecified), CC(C)Cc1ccc(C(C)C(=O)NCc2c[nH]c3ccc(Cl)cc23)cc1 (stereo unspecified) is lower in growth: 109% for the first, 91.8% for the second.

Compared with COc1nccnn1, COc1ccccc1OCC(=O)N1CCCCCC1 is lower in growth: 100% for the first, 95.3% for the second.

Compared with Nc1cc(N)c2cccnc2c1O, Nc1nc(SN=Nc2ccc(S(N)(=O)=O)cc2)c2[nH]cnc2n1 is lower in growth: 68.3% for the first, 42.7% for the second.

Going from CN1CCCC1=Nc1ccccc1 to CC(c1ccccc1)n1ccnc1CO (stereo unspecified), the growth rises from 94.7% to 98.9%.

Compared with COc1ccc(CNC(=O)COc2ccc(/C=N/Nc3nc4ccccc4s3)cc2)cc1, COc1ccc(CC(C)=C(c2ccc(OCCN(C)C)cc2)c2ccc(OCCN(C)C)cc2)cc1 is higher in growth: 21.6% for the first, 55.3% for the second.

O=C1OC(=O)C2C1CC=CC2c1ccccc1 (stereo unspecified) was tested, and the growth was 87.8%.

In the case of Clc1cc(Cl)cc(N2N=C(c3cccc(Nc4ccncc4)c3)CC2c2ccccc2)c1 (stereo unspecified), the growth is reported as -31.3% (active).
C=C1C(=O)O[C@H]2[C@H]1CC/C(COC(=O)NCCc1c[nH]c3ccc(Cl)cc13)=C\CC[C@@]1(C)O[C@@H]21 was tested, and the growth was -41.4% (active).
With Cc1[nH]c(C(=O)Nc2ccccc2OCc2cccc(C(=O)NCCN)c2)c(Cl)c1Cl the growth was 4.71% (active).
For O=C1c2ccccc2-c2c1c1c(NCCCO)nc3ccccc3c1n2Cc1ccccc1, the growth was 7.89% (active).
In the case of CCOc1ccc(/C=N/Nc2cc(C)nc3ccc(Cl)cc23)cc1, the growth is reported as 8.99% (active).

test system: PC-3 prostate; experiment: as above; settings: 10 µM unless noted

Compared with COc1ccc(-c2nc(N=Nc3c(O)[nH]c4ccccc34)nc(N3CCOCC3)c2C#N)cc1, O=C(N=Nc1c(O)[nH]c2ccc(F)cc12)c1cc2ccccc2[nH]1 is higher in growth: 72.7% for the first, 103% for the second.

Compared with COc1cc2nc(-c3ccc(C(F)(F)F)cc3)cc(OCCN3CCCC3)c2cc1OC, CCCNC(=O)Oc1ccc(/C(=C(\C)c2ccccc2)c2ccc(OCCN3CCCCC3)cc2)cc1 is lower in growth: 73.8% for the first, 57.1% for the second.

First: NC(=S)N/N=C(/c1ccccc1)c1ccccc1N
Second: Cc1ccc(C(=O)Nc2ccccc2C(=O)N/N=C(\c2ccccc2)c2ccccn2)cc1
The growth of the first is higher: 67.3% for the first, 33.1% for the second.

Compared with C=C(C)[C@@H]1CC[C@]2(C=O)CC[C@]3(C)[C@H](CC[C@@H]4[C@@]5(C)CCCNC(C)(C)[C@@H]5CC[C@]43C)[C@@H]12, CCOC(=O)Oc1c(OC)cc(C(=O)O[C@@H]2C[C@@H]3CN4CCc5c([nH]c6cc(OC)ccc56)[C@H]4C[C@@H]3[C@H](C(=O)OC)[C@H]2OC)cc1OC is lower in growth: 48% for the first, 35% for the second.

First: COc1ccc(OC)c(/C=C/[C@H]2O[C@@H](C)[C@H](O)[C@@H]2O)c1
Second: CCC(=O)c1ccc(O)c(OC)c1
The growth of the first is higher: 106% for the first, 92.4% for the second.

Compared with Clc1cc(Cl)cc(N2N=C(c3cccc(Nc4ccncc4)c3)CC2c2ccccc2)c1 (stereo unspecified), Clc1nc(Nc2ccccc2)nc(Nc2ccccc2)n1 is higher in growth: 49.4% for the first, 99.5% for the second.

First: Fc1cc(C2=NNC(c3ccc[nH]3)C2)ccc1-n1ccc(C(F)(F)F)n1 (stereo unspecified)
Second: COc1ccc(C2CC(n3nnnc3-c3ccccc3)=NN2)cc1 (stereo unspecified)
The growth of the first is higher: 72.3% for the first, 58.4% for the second.

First: Cn1c(=O)c2[nH]c(CCCc3nc4c([nH]3)c(=O)n(C)c(=O)n4C)nc2n(C)c1=O
Second: O=C1c2ccccc2-c2c1c1c(NCCCO)nc3ccccc3c1n2Cc1ccccc1
The growth of the first is higher: 94% for the first, 33.8% for the second.

Going from Cc1[nH]c(C(=O)Nc2ccccc2OCc2cccc(C(=O)NCCN)c2)c(Cl)c1Cl to COc1cc2oc(-c3cccc(C(=O)Nc4ccc(Cl)cc4)c3)cc(=O)c2c(OC)c1OC, the growth falls from 79.7% to 27.1%.

Compared with O=C(Nc1nc2ccc(S(=O)(=O)Nc3ccc(C4(C(F)(F)F)CC4)cc3)cc2[nH]1)c1cnccn1, N#Cc1cc(-c2nc3ccccc3s2)c(=O)n(NS(=O)(=O)c2ccc(Cl)cc2)c1N is higher in growth: 27.7% for the first, 98.5% for the second.

Going from CCCCCCCCCCN=C(N)N=C(N)N to CCCCN(CCCC)CCc1c(C)cc(C)c(CCN(CCCC)CCCC)c1O, the growth falls from 22.1% to 14.1%.

Going from CC(C)NC(=O)N1C(=O)CCC1NNC(=O)c1ccc([N+](=O)[O-])cc1 (stereo unspecified) to COC(=O)N[C@H]1CCc2cc(OC)c(OC)c(OC)c2-c2ccc(SC)c(=O)cc21, the growth falls from 107% to 22.4%.

Compared with COc1nccnn1, COc1ccccc1OCC(=O)N1CCCCCC1 is higher in growth: 87.1% for the first, 89.8% for the second.

Going from Nc1cc(N)c2cccnc2c1O to Nc1nc(SN=Nc2ccc(S(N)(=O)=O)cc2)c2[nH]cnc2n1, the growth falls from 80.7% to 23.8%.

Going from CN1CCCC1=Nc1ccccc1 to CC(c1ccccc1)n1ccnc1CO (stereo unspecified), the growth falls from 96.9% to 94.7%.

Compared with COc1ccc(CNC(=O)COc2ccc(/C=N/Nc3nc4ccccc4s3)cc2)cc1, CCOc1ccc(/C=N/Nc2cc(C)nc3ccc(Cl)cc23)cc1 is higher in growth: 15.5% for the first, 71.2% for the second.

Going from O=C1OC(=O)C2C1CC=CC2c1ccccc1 (stereo unspecified) to O=S(=O)(c1ccc(N/N=C\c2ccccc2)cc1)c1ccc(N/N=C/c2ccccc2)cc1, the growth falls from 73.1% to 55.7%.

Compared with COc1ccc(CC(C)=C(c2ccc(OCCN(C)C)cc2)c2ccc(OCCN(C)C)cc2)cc1, CC(C)Cc1ccc(C(C)C(=O)NCc2c[nH]c3ccc(Cl)cc23)cc1 (stereo unspecified) is lower in growth: 70.8% for the first, 66.2% for the second.

With O=S(=O)(NCCNc1nccc(-c2c(-c3cccc(F)c3)nc3occn23)n1)c1cccc2ccccc12 the growth was 30.6%.

For C=C1C(=O)O[C@H]2[C@H]1CC/C(COC(=O)NCCc1c[nH]c3ccc(Cl)cc13)=C\CC[C@@]1(C)O[C@@H]21, the growth was 1.04% (active).

Source: PubChem BioAssay (NCI)
